Experimental findings from PubChem BioAssay (NCI) are described below.

Structures are written as SMILES. This is part of a sample that, as a whole, favours compounds with a hit. Of some 79,000 tested, about 15% had one in any assay. Values without a mark were called inactive. The source made the active and inactive calls. Rule as the data show it: active = growth inhibition above about 70%; inactive = the rest.

Assay [1] can be described thus: NCI Yeast Anticancer Drug Screen. Data for the rad50 strain (AID 155).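 Also: 0% = growth of vehicle-only cultures of the same strain.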 The conditions noted are these: S. cerevisiae rad50 strain growth inhibition, active compounds read high. The method in brief:
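Readout: growth inhibition relative to vehicle-treated cultures. Compound exposure was carried out in a genetically defined yeast strain deficient in DNA damage repair.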

Assay [2] in a line: NCI Yeast Anticancer Drug Screen. Data for the mec2-1 strain (AID 157). The conditions noted are these: S. cerevisiae mec2-1 strain, active compounds read high. The method in brief:
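Using mec2-1 yeast: add compound, measure growth, express inhibition versus vehicle-treated cultures.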

A short description of assay [3]: NCI Yeast Anticancer Drug Screen. Data for the sgs1 mgt1 strain (AID 161).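 Also: 0% = growth of cultures given vehicle only.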 The conditions noted are these: S. cerevisiae sgs1 mgt1 strain, active compounds read high. The essentials:
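Growth of a repair-deficient yeast mutant was monitored after compound treatment and expressed as inhibition relative to vehicle-treated cultures.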

Assay [4] in a line: NCI Yeast Anticancer Drug Screen. Data for the cln2 rad14 strain (AID 165).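 Also: 0% = growth equal to vehicle treated cultures.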 The conditions noted are these: S. cerevisiae cln2 rad14 strain, active compounds read high. The method in brief: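 Yeast strain cln2 rad14, bearing defects in cell cycle control and DNA repair, serves as the test system; values reflect growth inhibition compared with vehicle.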
Assay [5] can be described thus: NCI Yeast Anticancer Drug Screen. Data for the bub3 strain (AID 167). The conditions noted are these: S. cerevisiae bub3 mutant strain, active compounds read high. The essentials: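 Readout: yeast growth inhibition, expressed relative to vehicle-only wells. The test organism is a mutant strain from a panel with lesions in DNA repair or checkpoint genes.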
The nature of assay [6]: NCI Yeast Anticancer Drug Screen. Data for the mlh1 rad18 strain (AID 175). The conditions noted are these: S. cerevisiae mlh1 rad18 strain growth inhibition, active compounds read high. The essentials: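 Steps: expose repair-defective yeast to compound; measure growth; express inhibition against vehicle-treated controls.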
Setting [7] is: at 5.0 µM (retest, dose inferred, filed as 0.5).
Where [8] appears, read: at 50.0 µM (retest, dose inferred, filed as 5.0).

Take `Fc1ccc(NC(=S)SCc2ccc(Cl)c(Cl)c2)cc1`: the growth inhibition in assay [1] (setting [7]) is 4%; in assay [1] (setting [8]) it was 92% (active); in assay [1] (at 50.0 µM), 98.1% (active); in assay [2] (setting [7]) it was 3%; in assay [2] (setting [8]), 91% (active); in assay [2] (at 50.0 µM), 99% (active). Also, the growth inhibition in assay [3] (setting [7]) was 0%; in assay [3] (setting [8]), 97% (active); in assay [3] (at 50.0 µM), 98.8% (active); in assay [4] (setting [7]), -3%; in assay [4] (setting [8]), 92% (active); in assay [4] (at 50.0 µM) it was 98.3% (active). Besides, the growth inhibition in assay [5] (setting [7]) was 3%; in assay [5] (setting [8]) it was 90% (active); in assay [5] (at 50.0 µM), 98.2% (active); in assay [6] (setting [7]), 0%; in assay [6] (setting [8]) it was 94% (active); in assay [6] (at 50.0 µM), 98.8% (active).

`Nc1ccccc1Sc1ccc(F)cc1[N+](=O)[O-]`: the growth inhibition was -6% in assay [1] (setting [7]); 85% (active) in assay [1] (setting [8]); 71% (active) in assay [1] (at 50.0 µM); -19% in assay [2] (setting [7]); 26% in assay [2] (setting [8]); 89.8% (active) in assay [2] (at 50.0 µM). In addition, the growth inhibition is 2% in assay [3] (setting [7]); 76% (active) in assay [3] (setting [8]); 89.1% (active) in assay [3] (at 50.0 µM); -6% in assay [4] (setting [7]); 59% in assay [4] (setting [8]); 72.3% (active) in assay [4] (at 50.0 µM). The growth inhibition in assay [5] (setting [7]) was -3%; in assay [5] (setting [8]) it was 85% (active); in assay [5] (at 50.0 µM), 88.8% (active); in assay [6] (setting [7]) it was -4%; in assay [6] (setting [8]), 93% (active); in assay [6] (at 50.0 µM) it was 88.5% (active).

With `COc1cc(/C=C/C2=C(C)C(=O)CC(c3cc(OC)c(OC)c(OC)c3)C2C)cc(OC)c1OC` (configuration not stated), the growth inhibition in assay [1] (setting [7]) was 2%; in assay [1] (setting [8]), -1%; in assay [1] (at 50.0 µM), -6.25%; in assay [2] (setting [7]), -5%; in assay [2] (setting [8]) it was 22%; in assay [2] (at 50.0 µM), -1.7%. Moreover, the growth inhibition in assay [3] (setting [7]) is 0%; in assay [3] (setting [8]) it was 25%; in assay [3] (at 50.0 µM), 15.4%; in assay [4] (setting [7]), -8%; in assay [4] (setting [8]) it was -27%; in assay [4] (at 50.0 µM), 75.8% (active). For the same compound, the growth inhibition was -2% in assay [5] (setting [7]); 7% in assay [5] (setting [8]); 2.1% in assay [5] (at 50.0 µM); 0% in assay [6] (setting [7]); -102% in assay [6] (setting [8]); 42.6% in assay [6] (at 50.0 µM).

As for `Cc1cc(O)c(C=NC(=S)C(N)=S)c(=O)o1`, the growth inhibition in assay [1] (setting [7]) is 29%; in assay [1] (setting [8]), 43%; in assay [1] (at 50.0 µM), -27.7%; in assay [2] (setting [7]) it was 13%; in assay [2] (setting [8]), 42%; in assay [2] (at 50.0 µM) it was -19.6%. In addition, the growth inhibition in assay [3] (setting [7]) is 22%; in assay [3] (setting [8]), 46%; in assay [3] (at 50.0 µM), 8.7%; in assay [4] (setting [7]), 14%; in assay [4] (setting [8]), 22%; in assay [4] (at 50.0 µM) it was -4.4%. For the same compound, the growth inhibition in assay [5] (setting [7]) was 21%; in assay [5] (setting [8]) it was 49%; in assay [5] (at 50.0 µM) it was -26.5%; in assay [6] (setting [7]), 17%; in assay [6] (setting [8]), 42%; in assay [6] (at 50.0 µM) it was -38%.

Regarding `N#Cc1ccc([N+](=O)[O-])cc1C#N`, the growth inhibition was -155% in assay [1] (setting [7]); 97% (active) in assay [1] (setting [8]); 99.2% (active) in assay [1] (at 50.0 µM); -46% in assay [2] (setting [7]); 97% (active) in assay [2] (setting [8]); 99.8% (active) in assay [2] (at 50.0 µM). Further, the growth inhibition in assay [3] (setting [7]) was -56%; in assay [3] (setting [8]) it was 98% (active); in assay [3] (at 50.0 µM), 99.6% (active); in assay [4] (setting [7]), -50%; in assay [4] (setting [8]), 96% (active); in assay [4] (at 50.0 µM) it was 97.6% (active). Moreover, the growth inhibition in assay [5] (setting [7]) was -66%; in assay [5] (setting [8]), 98% (active); in assay [5] (at 50.0 µM), 97.6% (active); in assay [6] (setting [7]), -135%; in assay [6] (setting [8]) it was 98% (active); in assay [6] (at 50.0 µM), 99.5% (active).

Regarding `C[n+]1c(/C=C/c2ccc(Cl)cc2)sc2ccccc21`, the growth inhibition is -4% in assay [1] (setting [7]); 36% in assay [1] (setting [8]); 60.5% in assay [1] (at 50.0 µM); -6% in assay [2] (setting [7]); 51% in assay [2] (setting [8]); 51.9% in assay [2] (at 50.0 µM). In addition, the growth inhibition in assay [3] (setting [7]) was -11%; in assay [3] (setting [8]), 36%; in assay [3] (at 50.0 µM), 73% (active); in assay [4] (setting [7]), 1%; in assay [4] (setting [8]) it was 28%; in assay [4] (at 50.0 µM), 75.2% (active). Also, the growth inhibition in assay [5] (setting [7]) is -12%; in assay [5] (setting [8]), 34%; in assay [5] (at 50.0 µM) it was 29.6%; in assay [6] (setting [7]), 11%; in assay [6] (setting [8]), 50%; in assay [6] (at 50.0 µM), 78.8% (active).

`Oc1cccc2cc(Br)cnc12`: the growth inhibition in assay [1] (setting [7]) is 24%; in assay [1] (setting [8]), 99% (active); in assay [1] (at 50.0 µM), 84% (active); in assay [2] (setting [7]) it was -17%; in assay [2] (setting [8]), 99% (active); in assay [2] (at 50.0 µM) it was 91.6% (active). Further, the growth inhibition in assay [3] (setting [7]) was -10%; in assay [3] (setting [8]), 99% (active); in assay [3] (at 50.0 µM), 81.5% (active); in assay [4] (setting [7]), 2%; in assay [4] (setting [8]) it was 99% (active); in assay [4] (at 50.0 µM), 88.8% (active). The growth inhibition in assay [5] (setting [7]) is -25%; in assay [5] (setting [8]), 99% (active); in assay [5] (at 50.0 µM) it was 88.2% (active); in assay [6] (setting [7]), 21%; in assay [6] (setting [8]), 99% (active); in assay [6] (at 50.0 µM) it was 74.7% (active).

As for `CCC12C=CCN3CC[C@@]4(c5cc([C@@]6(C(=O)OC)C[C@@H]7CN(CCc8c6[nH]c6ccccc86)C[C@](O)(CC)C7)c(OC)cc5N(C)[C@H]4[C@@](O)(C(=O)OC)[C@@H]1OC(=O)CCCCCCCCCCCN1C(=O)C=CC1=O)[C@H]32` (some centres not stated), the growth inhibition in assay [1] (setting [7]) was 16%; in assay [1] (setting [8]), 98% (active); in assay [1] (at 50.0 µM), 88.5% (active); in assay [2] (setting [7]), 42%; in assay [2] (setting [8]), 99% (active); in assay [2] (at 50.0 µM) it was 92.4% (active). In addition, the growth inhibition in assay [3] (setting [7]) was 35%; in assay [3] (setting [8]), 98% (active); in assay [3] (at 50.0 µM), 92.7% (active); in assay [4] (setting [7]) it was 16%; in assay [4] (setting [8]) it was 95% (active); in assay [4] (at 50.0 µM), 90.5% (active). For the same compound, the growth inhibition was -23% in assay [5] (setting [7]); 96% (active) in assay [5] (setting [8]); 91% (active) in assay [5] (at 50.0 µM); 32% in assay [6] (setting [7]); 98% (active) in assay [6] (setting [8]); 91.5% (active) in assay [6] (at 50.0 µM).

As for `CCn1c2ccc([N+](=O)[O-])cc2c2c([N+](=O)[O-])c(-n3cccc3)ccc21`, the growth inhibition in assay [1] (setting [7]) was 24%; in assay [1] (setting [8]) it was 59%; in assay [1] (at 50.0 µM) it was 86% (active); in assay [2] (setting [7]), 2%; in assay [2] (setting [8]), 10%; in assay [2] (at 50.0 µM) it was 0.3%. Further, the growth inhibition in assay [3] (setting [7]) was 5%; in assay [3] (setting [8]) it was 28%; in assay [3] (at 50.0 µM) it was 36.4%; in assay [4] (setting [7]), -3%; in assay [4] (setting [8]) it was 6%; in assay [4] (at 50.0 µM) it was 8.9%. Besides, the growth inhibition was -3% in assay [5] (setting [7]); -4% in assay [5] (setting [8]); 10.9% in assay [5] (at 50.0 µM); 3% in assay [6] (setting [7]); 29% in assay [6] (setting [8]); 21.2% in assay [6] (at 50.0 µM).
